Laboratory results taken from PubChem BioAssay (NCI).
Compounds without any hit were thinned out: in the full panel of roughly 83,000, 20% have a hit.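 Activity criterion: percent growth below 10, measured after cells in 96-well plates were exposed to a single compound concentration for 48 hours.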 Unmarked numbers belong to inactive results. The source made the active and inactive calls.

Experiments:
Experiment in all cases: NCI-60 one-dose screen, 48 h (100 = growth as untreated, 0 = no growth, -100 = all killed)
Settings in all cases: 10 µM unless noted
DU-145 prostate = system: DU-145 prostate
K-562 leukemia = system: K-562 leukemia
MALME-3M melanoma = system: MALME-3M melanoma
MDA-MB-231 breast = system: MDA-MB-231 breast
RXF 393 renal = system: RXF 393 renal
SF-268 CNS = system: SF-268 CNS
SF-295 CNS = system: SF-295 CNS
SF-539 CNS = system: SF-539 CNS
UACC-257 melanoma = system: UACC-257 melanoma
M14 melanoma = system: M14 melanoma

| SMILES | growth (DU-145 prostate) | growth (K-562 leukemia) | growth (MALME-3M melanoma) | growth (MDA-MB-231 breast) | growth (RXF 393 renal) | growth (SF-268 CNS) | growth (SF-295 CNS) | growth (SF-539 CNS) | growth (UACC-257 melanoma) | growth (M14 melanoma) |
| --- | --- | --- | --- | --- | --- | --- | --- | --- | --- | --- |
| CCCn1cc(-c2nc(Nc3ccc(C(=O)NCCCCNc4cccc5c4C(=O)N(C4CCC(=O)NC4=O)C5=O)cc3)nc3[nH]ccc23)cn1 (stereo not given) | 64.1% | 15.8% | -24.4% (active) | -23.3% (active) | 34.9% | 28.2% | 28.3% | 26.6% | 96.4% | 21.4% |
| Cc1cc2nc3c4ccccc4n(CCCN(C)C)c3nc2cc1C | 2.68% (active) | -4.14% (active) | -89.6% (active) | -23.4% (active) | -62.1% (active) | -38.6% (active) | -30.4% (active) | -69.4% (active) | -81.2% (active) | -74.4% (active) |
| COC(OC)C1=C(C)OC(N)=C(C#N)C12C(=O)Nc1ccccc12 (stereo not given) | 105% | 82% | 87.2% | 102% | 109% | 104% | 138% | 100% | 100% | 94.9% |
| CN(C)c1ccnc(NCCCSC(c2ccccc2)(c2ccccc2)c2ccccc2)c1 | 46.2% | -36.6% (active) | -94.6% (active) | 31% | 6.09% (active) | 78.8% | 17% | 41.6% | -26.9% (active) | -70.8% (active) |
| Cc1ccc(C(=O)C(c2c[nH]c3ccccc23)c2c[nH]c3ccccc23)cc1 | 4.62% (active) | 5.78% (active) | 72.6% | 24.2% | 34% | 51.5% | 81.9% | 70.4% | 76.6% | 33.9% |
| Cc1ccc(C(=O)NN2C(=O)/C(=C/C=C/c3ccc([N+](=O)[O-])o3)SC2=S)cc1 | -100% (active) | 6.34% (active) | -98% (active) | -96.4% (active) | -90% (active) | -86.7% (active) | -87.6% (active) | -96.6% (active) | -81.5% (active) | -70.6% (active) |
| COc1cc2c(c(OC)c1OC)C(=O)CC(c1cccc(NC(=O)c3cc(NC(=O)[C@H](C)N)ccc3Cl)c1)O2 (stereo not given in full) | 36% | 9.72% (active) | 45.5% | 52.5% | 32.1% | 50.5% | 110% | 44.3% | 62.9% | 44.3% |
| Cc1ccc(NC(=O)CN2CCN(c3ncnc4c3cnn4-c3ccccc3)CC2)cc1 | 92.5% | 59.8% | 90.8% | 80.6% | 86.7% | 80.7% | 116% | 84.6% | 92.8% | 100% |
| COc1ccc(-c2nc3cc(C)ccc3n2CC(=O)N=Nc2c(O)[nH]c3ccc(Cl)cc23)cc1 | 15% | 4.54% (active) | -56.9% (active) | -43.8% (active) | -63.2% (active) | 21.6% | -67.5% (active) | -52.7% (active) | -31.2% (active) | -44.6% (active) |
| COc1ccc(C(=O)/C=C/c2ccc(OCc3ccccc3)c(OC)c2)cc1OC | 7.25% (active) | 10.5% | 71.5% | 13% | 24.2% | 32.6% | 25.8% | -37.9% (active) | 58.9% | 62.3% |
| Nc1nc(-c2ccccc2)c(N=Nc2ccc([N+](=O)[O-])cc2Cl)s1 | 95.4% | 67.3% | 108% | 87.8% | 109% | 90.2% | 92.1% | 96.5% | 61.6% | 92.9% |
| Cc1ccc(S(=O)(=O)c2nc(S(=O)(=O)c3ccc(C)cc3)c(N3CCC(O)CC3)s2)cc1 | 70% | 29% | 92.2% | 71.8% | 33.6% | 70.3% | 96.6% | 73.7% | 81.6% | 71.2% |
| COc1ccc(-c2ccc(SCC(=O)Nc3ccc(S(N)(=O)=O)cc3Br)nn2)cc1 | 72% | 101% | 89.4% | 85.1% | 89.2% | 17.9% | 60.2% | 42.9% | 87.9% | 101% |
| COc1c(F)ccc(C(=O)Nc2ccc3nc(NC(=O)C4CCCN(S(=O)(=O)c5ccc(Br)c(F)c5)C4)sc3c2)c1F (stereo not given) | 102% | 62.5% | 95.6% | 83.5% | -1.15% (active) | 96.7% | 72.5% | 64.5% | 80.7% | 80.7% |
| Cc1ccccc1[C@H]1C(C(=O)c2ccc(Cl)cc2)C2(N[C@@H]1c1ccccc1)C(=O)Nc1ccc(Cl)cc12 (stereo not given in full) | 5.12% (active) | -2.2% (active) | -33.3% (active) | -72.2% (active) | -67.7% (active) | 29.3% | -22.5% (active) | -58.1% (active) | 4.82% (active) | -78.4% (active) |
| C=C1CCC2C3(C)COC(c4ccc(F)cc4)OC3CCC2(C)C1C/C=C1/C(=O)OCC1O (stereo not given) | -41.4% (active) | 11.9% | -71.9% (active) | -45.2% (active) | -69.7% (active) | 39.7% | -8.06% (active) | -85.5% (active) | -62.6% (active) | -68.1% (active) |
| COc1cc(OC)c2c3nc4cc(C)c(C)cc4nc3n(CCN(C)C)c2c1 | 60.4% | 1.64% (active) | -36.1% (active) | 38% | -18.4% (active) | 86.2% | 53.7% | -83.5% (active) | 101% | 47.9% |
| CC(C)c1sc(NC(=O)c2cc(NC(=O)c3cc(NC(=O)c4cscn4)cn3C)cn2C)nc1C(=O)NCCCN(C)C | 16.4% | 8.89% (active) | -51.7% (active) | -33.3% (active) | -47.2% (active) | 16.3% | 58.7% | -33.6% (active) | 7.52% (active) | 45% |
| COC(=O)/C=C/c1cccc2c1C(=O)NC(C)(c1cc3ccccc3oc1=O)N2 (stereo not given) | 62.7% | 56.6% | 58.7% | 76.3% | 58.9% | 82.3% | 84.9% | 73.2% | 77.7% | 41.7% |
| Cc1ccc(-c2nc(C#N)c(S(=O)(=O)N3CCN(S(=O)(=O)c4ccccc4)CC3)o2)cc1 | 28.8% | -28.1% (active) | -77.4% (active) | 31.4% | -89.2% (active) | 56.5% | 149% | -43.4% (active) | 44.7% | -21.3% (active) |
| COc1cc2c(c(OC)c1OC)C(=O)CC(c1cccc(NC(=O)c3cccc([N+](=O)[O-])c3)c1)O2 (stereo not given) | 26.9% | 25.7% | 33.5% | 24.2% | 43.6% | 38.4% | 44.6% | 48.7% | 44.1% | 37.2% |
| N=C1N=C(SCc2nc3ccccc3[nH]2)NC(=O)/C1=C/c1ccc(Cl)cc1 | 110% | 110% | 96.4% | 92.8% | 113% | 112% | 103% | 102% | 106% | 108% |
